Screening data deposited in PubChem by Broad Institute.
An excerpt weighted towards active compounds, which were near 2.8% of everything screened.
PAX8 reporter: inhibitors of PAX8-driven TPO luciferase reporter, primary screen, RMG-I cells, single concentration. SteadyGlo, 24 h. inhibition, % at 12.6 µM. hit rate 1.2% among 360,000;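 active = mean replicate inhibition at least 60% with every replicate also reaching 60%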;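 note: luciferase light reporting Pax8 driven TPO promoter activity; plate controls were median of neutral control wells for no effect and mitoxantrone controls for full effect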
Shn3 inh set2: reduction of Shn3 3'UTR firefly luciferase signal, primary screen, Schnurri-3 inhibitor project, cell-based, Clone20 osteoblasts, set 2; Clone20 osteoblast Shn3 3'UTR firefly luciferase, 24 h; inhibition, % at 12.5 µM; hit rate 0.52% among 360,000;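 active = mean inhibition of at least 75% with every replicate also reaching 75%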;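 note: 0% = median of neutral control wells and 100% = pilot-screen positive control compound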
LMP1 NFkB inh: EBV LMP1-driven NF-kappaB luciferase reporter inhibitors, primary screen, cell-based, luminescence, single point; AID 504558, 2011; LMP1-induced NF-kappaB luciferase reporter cells; inhibition, % at 12.5 µM; hit rate 0.69% among 350,000; in the data active = inhibition above about 41%;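 note: 0% = neutral control wells and 100% = reference inhibitor control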
NSD2 HMT inh: NSD2 histone methyltransferase inhibitors, primary screen, biochemical, AlphaScreen, single concentration, set 2; Histone-lysine N-methyltransferase NSD2 (Homo sapiens), O96028; NSD2 peptide methylation, 120 min; inhibition, % at 12.5 µM; hit rate 0.54% among 310,000; in the data active = inhibition above about 50%
HIV Env fusion: inhibitors of HIV-1 Env-driven cell-cell fusion, primary screen, HeLa-JRFL effector, CEM21 target cells, luciferase | inhibition, % at 12.3 µM | hit rate 1.1% among 360,000 | AID 651610, 2012;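 active = mean replicate inhibition score of at least 50 and every replicate individually at or above 50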;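 note: 0% = plate neutral controls and 100% = maraviroc near 300 nM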
Glyco luc inh: increase of ERlucT glycosylation luciferase signal, primary screen, N-linked glycosylation inhibitor project, D54 ERlucT cells, luminescence, set 2 | D54 ERlucT glycosylation luciferase reporter, 24 h; percent of 100 nM tunicamycin response | reporter increase, % at 12.5 µM | hit rate 0.23% among 360,000 | AID 588692, 2011;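 active = mean luciferase reporter signal, scaled so untreated is 0 and the glycosylation-blocking control 100, at or above a set limit in every replicate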;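 note: luciferase carries N-glycosylation sites so blocking glycosylation raises the light; 0% = median of neutral control wells and 100% = median of 100 nM tunicamycin wells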
Numbers without * were called inactive; i = inactive; . = no result shown; [ ] = another dose, or the depositor's remark.

SMILES	PAX8 reporter	Shn3 inh set2	LMP1 NFkB inh	NSD2 HMT inh	HIV Env fusion	Glyco luc inh
Clc1ccc(-c2nnc(NC3=NCCCCC3)o2)cc1	.	16	46*	-9	-5	-17
Cc1ccc(NC(=O)NCc2ccccn2)cc1	-21	-4	-1	-3	-3	-1
C[C@@H]1CCCCO[C@H](CN(C)Cc2ccc(C(F)(F)F)cc2)[C@H](C)CN([C@@H](C)CO)C(=O)c2cc(NS(=O)(=O)c3ccccc3)ccc2O1	39	.	.	.	43[16.7 µM]	.
CN(CC1CCCO1)S(=O)(=O)c1ccc(C(=O)Nc2ccccc2F)cc1 (stereo not drawn)	-17	-2	-5	-3	3	-2
CCC(C(=O)Nc1ccc(C)cn1)c1ccccc1 (stereo not drawn)	.	.	.	1	.	.
C[n+]1cc2c3c(ccc2c2ccc4cc5c(cc4c21)OCO5)OCO3	109*	.	.	.	110*	.
O=C1CC(c2ccccc2)CC(O)=C1C=Nc1ccccc1 (stereo not drawn)	-5	2	-13	0	-11	0
Cc1ccc(-n2c(-c3ccc(Br)cc3)c[n+]3c2CCc2ccc4cccnc4c2-3)cc1	.	91*	36	22	-64	40*
Cc1cc(NC(=O)CSc2nc3c(c(=O)n2CCc2ccccc2)SC(C)C3)no1 (stereo not drawn)	11	5	77*	.	-5	0
COc1cccc(CC(=O)NNC(=O)c2ccc3c(c2)OCO3)c1	8	10	45*	.	1	1
COc1ccc(CNC(=O)C[C@@H]2CC[C@H]3[C@@H](COc4ccc(NC(=O)C(C)C)cc4C(=O)N3C)O2)cc1	-4	.	.	.	-14[16.7 µM]	.
CC(NC(=O)c1ccccc1NC(=O)CN1CCc2ccccc2C1)c1ccccc1 (stereo not drawn)	18	-2	-2	-3	69*	5
C[C@@H]1CCCCO[C@@H](CN(C)S(=O)(=O)c2ccc(Cl)cc2)[C@H](C)CN([C@@H](C)CO)C(=O)c2cc(N(C)C)ccc2O1	79*	.	.	.	40[16.7 µM]	.
CNC[C@H]1Oc2ccc(NC(=O)C3CCCCC3)cc2C(=O)N([C@@H](C)CO)C[C@H]1C	-23	.	.	.	-15[16.7 µM]	.
Cn1c(SCC(=O)c2ccc(F)cc2)ncc(C(=O)Nc2ccccc2)c1=O	4	-41	17	-1	-44	36*
C[C@H](CO)N1C[C@H](C)[C@@H](CN(C)CC2CC2)OCCCC[C@H](C)Oc2ccc(NS(C)(=O)=O)cc2C1=O	2	.	.	.	2[16.7 µM]	.
CC(C)NC(=O)Nc1ccc2c(c1)CC(=O)N([C@@H](C)CO)C[C@@H](C)[C@@H](CN(C)S(C)(=O)=O)O2	-7	.	.	.	4[16.7 µM]	.
O=C1O[C@@H](c2ccccc2)[C@@H](c2ccccc2)N2[C@@H](c3ccccc3OCCO)[C@]3(C(=O)Nc4ccc(C#CCCO)cc43)[C@@H](C(=O)N3CCCCCCC3)[C@H]12	93*	.	.	.	-17[16.7 µM]	.
O=C(C[C@H]1C[C@@H]2c3cc(NC(=O)C4CCC4)ccc3O[C@@H]2[C@H](CO)O1)NCc1ccccn1	11	.	.	.	2[16.7 µM]	.
COc1cc(NC(=O)NCc2ccco2)ccc1-c1ccc(NC(=O)NCc2ccco2)cc1OC	67*	83*	1	23	-50	21
CC(C)(C)S(=O)N1Cc2cc(C(=O)NCC(F)(F)F)nc(-c3cccc(-c4cccc(F)c4)c3)c2[C@@H]1CCO (stereo partly drawn)	70*	25	.	.	-9	23
C[C@@H]1CN([C@@H](C)CO)C(=O)Cc2cc(NC(=O)Nc3ccc(C(F)(F)F)cc3)ccc2O[C@H]1CN(C)C(=O)Nc1ccc(C(F)(F)F)cc1	78*	.	.	.	37[16.7 µM]	.
CO[C@@H]1CN(C)C(=O)c2ccc(NC(=O)Nc3c(C)noc3C)cc2OC[C@@H](C)NC[C@@H]1C	-14	.	.	.	-22[16.7 µM]	.
O=C(Nc1nnc(-c2ccc(Cl)cc2)o1)C1CCCCC1	7	-6	-13	.	-30	1
CCn1c(SCC#N)nc2cc(S(=O)(=O)N3CCOCC3)ccc21	-26	-9	-18	0	-2	0
COc1cccc2sc(Nc3nc(-c4ccccn4)cs3)nc12	.	71	46*	.	.	-13
C=CCNC(=O)[C@@H]1[C@H]2C(=O)O[C@H](c3ccccc3)[C@H](c3ccccc3)N2[C@H](c2ccccc2OCCO)[C@@]12C(=O)N(C(=O)OCCOC)c1ccc(C#CC3=CCCCC3)cc12	68*	.	.	.	-3[16.7 µM]	.
CCOC(=O)c1cnc(SCC(=O)Nc2cc(OC)ccc2OC)nc1N	17	79	17	-2	74*	-2
O=C(NC[C@@H]1CC[C@H]2[C@H](CN2Cc2ccccc2F)O1)C1CCCCC1	-10	.	.	.	4[16.7 µM]	.
